Laboratory results taken from PubChem BioAssay AID602229 (The Scripps Research Institute Molecular Screening Center, 2012).
Screen size: about 360,000 compounds; about 1,300 (0.36%) were called active. For the sample, actives were picked, then their nearest neighbours and some compounds at random. Unmarked numbers belong to inactive results.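 How the source made its calls: active means inhibition above the mean of all tested compounds plus 3 SD (cut at about 70% in these data); inactive means the rest.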

These compounds were tested against Photoreceptor-specific nuclear receptor (Homo sapiens) (UniProt Q9Y5X4) (assay: NR2E3 agonists in two-hybrid cells, primary screen, cell-based, luminescence, CHO-S, Gal4-NCOR/VP16-NR2E3 (AID 602229;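 further: 0% = DMSO with NR2E3 transfected cells and 100% = cells lacking NR2E3 construct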)). Details: luciferase, at 3.98 µM, hits give high values.
Sequence of Photoreceptor-specific nuclear receptor (Homo sapiens) (Q9Y5X4 whole entry, looked up, the tested form may be a part): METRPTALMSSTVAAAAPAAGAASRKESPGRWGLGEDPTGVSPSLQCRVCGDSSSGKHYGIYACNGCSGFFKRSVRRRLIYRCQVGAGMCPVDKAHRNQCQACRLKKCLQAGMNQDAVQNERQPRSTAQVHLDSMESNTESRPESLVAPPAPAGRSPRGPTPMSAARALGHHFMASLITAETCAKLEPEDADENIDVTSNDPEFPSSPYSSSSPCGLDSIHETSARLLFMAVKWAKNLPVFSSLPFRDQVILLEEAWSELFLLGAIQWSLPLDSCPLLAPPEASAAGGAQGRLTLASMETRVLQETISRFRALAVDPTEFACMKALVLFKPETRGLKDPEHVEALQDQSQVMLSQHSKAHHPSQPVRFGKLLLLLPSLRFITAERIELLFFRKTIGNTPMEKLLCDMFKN

Compared with `Cc1nc(NC(=O)CCC(=O)O)sc1C(=O)N(C)C`, `Cc1sc2ncnc(SCC(=O)NC3CCS(=O)(=O)C3)c2c1C` (centres undefined) is higher in inhibition of corepressor binding: -26.6% for the first, 11.1% for the second.

First: C[C@@H]1NC(=O)c2cc([N+](=O)[O-])cc(F)c2NCCC[C@@H](C(N)=O)NC(=O)[C@H](CC(N)=O)NC1=O
Second: CC1CC1C(=O)OCC(=O)c1c(N)n(C)c(=O)n(C)c1=O (centres undefined)
The inhibition of corepressor binding of the first is lower: -1.65% for the first, 4.9% for the second.

Going from `O=C(Nc1ccccc1C(=O)N1CCCCCC1)c1ccccc1Cl` to `O=C(NCc1ccccc1)c1cccc(NC(=O)C2CCCCC2)c1`, the inhibition of corepressor binding falls from -5.45% to -12.6%.

First: Cc1cc(C(=O)OCC(=O)Nc2ccccc2Cl)c(C)o1
Second: C=CCNC(=O)c1ccccc1SCc1c(C)noc1C
The inhibition of corepressor binding of the first is higher: -11.3% for the first, -20.3% for the second.

First: CCNC(=O)c1c(O)c2cccc3c2n(c1=O)CC3
Second: CCOC(=O)c1sc(C)c2c1NC(C)(c1cccc3ccccc13)NC2=O (centres undefined)
The inhibition of corepressor binding of the first is lower: -12.8% for the first, -1.53% for the second.

Going from `CC1CN(Cc2ccco2)C(=S)N(c2ccccc2)C1=O` (centres undefined) to `O=C1CSC(c2cccc(F)c2)N1c1ccccc1F` (centres undefined), the inhibition of corepressor binding falls from 10.4% to -28.1%.

Going from `CCN(CC)C(=O)CSc1nnc(CNc2ccc(F)cc2)n1Cc1ccco1` to `O=C1C=C(c2cccc(Cl)c2)C[C@@H](c2ccc(F)cc2)C1`, the inhibition of corepressor binding falls from -4.24% to -24.8%.

Going from `CC(/C=C/c1ccco1)=N/NC(=O)C1COc2ccccc2O1` (centres undefined) to `COc1ccc(S(=O)(=O)NCCOc2ccccc2)cc1F`, the inhibition of corepressor binding falls from -22.3% to -29.5%.

First: FC(F)(F)c1nnc2c3ccccc3c(Cl)nn12
Second: OC(c1ccc(F)cc1)c1ncc(-c2cccc(C(F)(F)F)c2)[nH]1 (centres undefined)
The inhibition of corepressor binding of the first is lower: -2.37% for the first, 30.1% for the second.

Compared with `COc1ccc(OCCNS(=O)(=O)Cc2ccccc2)cc1`, `Cc1ccc(-c2cnc(C(O)c3cc(Cl)cc(Cl)c3)[nH]2)cc1` (centres undefined) is higher in inhibition of corepressor binding: -15.6% for the first, -10.6% for the second.

First: Cc1[nH]n(C(N)=S)c(=O)c1N=Nc1ccc(Cl)cc1Cl
Second: O=C1C=C(c2cc(C(F)(F)F)cc(C(F)(F)F)c2)C[C@@H](c2ccc3c(c2)OCO3)C1
The inhibition of corepressor binding of the first is lower: -3.9% for the first, -2.34% for the second.

`COc1ccc2c(c1)c(=Cc1ccc(N(C)C)cc1)c1cc(-c3ccccc3)[n+](C)n12` was tested, and the inhibition of corepressor binding was 82.2% (active).
In the case of `O=C(Nc1ccccc1Cl)/C(Cl)=C(\Cl)S(=O)c1ccccc1` (centres undefined), the inhibition of corepressor binding is reported as 90.4% (active).
`CN(C)C(=S)N=c1ssc(=S)n1Cc1ccco1` was tested, and the inhibition of corepressor binding was 91.5% (active).
`CC(C)OCCCNc1ncnc2c1[nH]c1ccc(F)cc12` was tested, and the inhibition of corepressor binding was 75.6% (active).
With `COc1ccc(S(=O)(=O)NCCCCOc2ccc(Cl)cc2)cc1` the inhibition of corepressor binding was 96.7% (active).
With `OC(c1ccc(Cl)cc1)c1ncc(-c2ccc(Cl)cc2)[nH]1` (centres undefined) the inhibition of corepressor binding was 71.4% (active).
In the case of `O=C1C=C(c2ccnc3cc(Cl)ccc23)C[C@@H](c2ccc3c(c2)OCO3)C1`, the inhibition of corepressor binding is reported as 85.8% (active).
